Data published in PMC7862700, “An all-to-all approach to the identification of sequence-specific readers for epigenetic DNA modifications on cytosine”.

How the values were obtained:
Assay in all cases: DAPPL (digital affinity profiling via proximity ligation, sequencing); 10 mM Tris-HCl pH 7.5, 50 mM NaCl, 1 mM DTT, 4% glycerol, room temperature, 30 min; GST-TFs on glutathione beads, 16-mer random dsDNA library, 0.1% formaldehyde crosslink after washing; high values mean tight binding
Settings in all cases: protein: recombinant; tags: N-terminal GST; dsDNA, one strand shown
[1] = molecular target: T1, FLI1 (Homo sapiens, UniProt Q01543 1-452)
T1 sequence: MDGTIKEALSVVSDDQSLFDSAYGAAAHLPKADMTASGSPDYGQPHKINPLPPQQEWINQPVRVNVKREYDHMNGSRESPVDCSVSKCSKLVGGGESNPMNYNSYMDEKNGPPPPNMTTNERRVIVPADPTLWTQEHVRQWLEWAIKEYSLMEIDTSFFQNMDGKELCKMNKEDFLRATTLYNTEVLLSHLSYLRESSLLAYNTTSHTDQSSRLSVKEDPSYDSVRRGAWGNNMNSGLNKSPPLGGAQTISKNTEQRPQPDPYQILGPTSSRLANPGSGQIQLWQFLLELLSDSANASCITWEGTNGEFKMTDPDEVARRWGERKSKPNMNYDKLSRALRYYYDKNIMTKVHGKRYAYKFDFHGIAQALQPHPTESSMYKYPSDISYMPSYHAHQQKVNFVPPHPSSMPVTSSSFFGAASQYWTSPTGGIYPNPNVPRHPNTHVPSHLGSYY
In short: (§1)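 Human transcription factors fused to GST were expressed in yeast, captured on glutathione beads, given DNA barcodes and pooled with a GST-only negative control. Pools were incubated with 200 nmole of a 16-mer random double-stranded DNA library in Tris/NaCl/DTT/glycerol buffer at room temperature for 30 min. They were then washed, crosslinked with 0.1% formaldehyde, proximity-ligated (BsaI/T4 ligase, 1 h, 37 °C), PCR-amplified and sequenced on an Illumina NextSeq500. Binding signal is each 6-mer's read frequency for a factor divided by its frequency for the GST control.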

[2] = molecular target: T2, EHF (Homo sapiens, UniProt Q9NZC4 1-300)
T2 sequence: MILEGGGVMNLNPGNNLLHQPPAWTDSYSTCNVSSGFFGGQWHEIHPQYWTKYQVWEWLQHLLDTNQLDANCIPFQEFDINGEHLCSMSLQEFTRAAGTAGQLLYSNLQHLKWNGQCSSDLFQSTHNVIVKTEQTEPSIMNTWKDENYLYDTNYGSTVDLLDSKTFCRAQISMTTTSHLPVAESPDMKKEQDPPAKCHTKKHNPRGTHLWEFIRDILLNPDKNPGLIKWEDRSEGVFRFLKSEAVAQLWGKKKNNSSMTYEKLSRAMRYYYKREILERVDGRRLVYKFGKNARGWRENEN
In short: as §1

[3] = molecular target: T3, ELK3 (Homo sapiens, UniProt P41970 1-407)
T3 sequence: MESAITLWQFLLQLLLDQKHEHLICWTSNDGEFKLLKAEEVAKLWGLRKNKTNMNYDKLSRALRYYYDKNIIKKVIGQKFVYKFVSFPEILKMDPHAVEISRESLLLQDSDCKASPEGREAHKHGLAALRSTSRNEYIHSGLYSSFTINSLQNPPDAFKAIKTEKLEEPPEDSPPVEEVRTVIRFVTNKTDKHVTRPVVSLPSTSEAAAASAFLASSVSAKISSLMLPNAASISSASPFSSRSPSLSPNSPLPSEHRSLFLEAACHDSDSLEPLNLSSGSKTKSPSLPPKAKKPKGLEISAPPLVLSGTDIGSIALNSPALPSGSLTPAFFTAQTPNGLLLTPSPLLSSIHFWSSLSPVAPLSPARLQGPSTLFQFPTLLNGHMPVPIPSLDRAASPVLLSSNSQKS
In short: as §1

[4] = molecular target: T4, SPIC (Homo sapiens, UniProt Q8N5J4 1-248)
T4 sequence: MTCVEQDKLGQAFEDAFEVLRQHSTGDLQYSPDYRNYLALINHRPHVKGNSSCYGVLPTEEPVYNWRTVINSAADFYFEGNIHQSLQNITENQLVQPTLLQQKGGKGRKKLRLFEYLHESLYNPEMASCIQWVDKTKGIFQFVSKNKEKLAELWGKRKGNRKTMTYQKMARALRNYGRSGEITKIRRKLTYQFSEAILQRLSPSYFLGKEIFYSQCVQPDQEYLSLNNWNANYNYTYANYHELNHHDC
In short: as §1

[5] = molecular target: ELF4 (Homo sapiens, UniProt Q99607 1-663)
In short: as §1

[6] = molecular target: T5, ETV2 (Homo sapiens, UniProt O00321 1-342)
T5 sequence: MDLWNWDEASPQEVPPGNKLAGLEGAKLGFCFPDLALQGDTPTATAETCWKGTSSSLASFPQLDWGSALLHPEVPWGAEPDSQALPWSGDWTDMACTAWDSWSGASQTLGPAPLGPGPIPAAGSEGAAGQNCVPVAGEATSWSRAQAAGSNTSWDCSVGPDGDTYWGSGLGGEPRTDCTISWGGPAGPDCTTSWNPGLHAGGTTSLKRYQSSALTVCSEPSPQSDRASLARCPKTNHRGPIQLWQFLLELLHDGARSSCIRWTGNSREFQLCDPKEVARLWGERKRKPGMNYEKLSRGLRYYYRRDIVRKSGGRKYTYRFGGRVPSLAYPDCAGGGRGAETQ
In short: as §1

[7] = molecular target: T6, ELF3 (Homo sapiens, UniProt P78545 1-371)
T6 sequence: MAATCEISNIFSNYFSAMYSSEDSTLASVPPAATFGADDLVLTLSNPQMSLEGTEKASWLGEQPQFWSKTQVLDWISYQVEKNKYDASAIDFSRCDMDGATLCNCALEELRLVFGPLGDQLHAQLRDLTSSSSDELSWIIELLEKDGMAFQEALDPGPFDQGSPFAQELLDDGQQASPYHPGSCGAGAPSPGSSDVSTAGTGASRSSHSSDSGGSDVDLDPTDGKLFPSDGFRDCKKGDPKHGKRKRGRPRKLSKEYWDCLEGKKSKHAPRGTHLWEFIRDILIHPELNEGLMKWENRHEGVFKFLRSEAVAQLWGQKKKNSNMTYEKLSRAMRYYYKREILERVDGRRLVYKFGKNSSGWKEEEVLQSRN
In short: as §1

[8] = molecular target: ETV1 (Homo sapiens, UniProt P50549 1-477)
In short: as §1

[9] = molecular target: T7, ERF (Homo sapiens, UniProt P50548 1-548)
T7 sequence: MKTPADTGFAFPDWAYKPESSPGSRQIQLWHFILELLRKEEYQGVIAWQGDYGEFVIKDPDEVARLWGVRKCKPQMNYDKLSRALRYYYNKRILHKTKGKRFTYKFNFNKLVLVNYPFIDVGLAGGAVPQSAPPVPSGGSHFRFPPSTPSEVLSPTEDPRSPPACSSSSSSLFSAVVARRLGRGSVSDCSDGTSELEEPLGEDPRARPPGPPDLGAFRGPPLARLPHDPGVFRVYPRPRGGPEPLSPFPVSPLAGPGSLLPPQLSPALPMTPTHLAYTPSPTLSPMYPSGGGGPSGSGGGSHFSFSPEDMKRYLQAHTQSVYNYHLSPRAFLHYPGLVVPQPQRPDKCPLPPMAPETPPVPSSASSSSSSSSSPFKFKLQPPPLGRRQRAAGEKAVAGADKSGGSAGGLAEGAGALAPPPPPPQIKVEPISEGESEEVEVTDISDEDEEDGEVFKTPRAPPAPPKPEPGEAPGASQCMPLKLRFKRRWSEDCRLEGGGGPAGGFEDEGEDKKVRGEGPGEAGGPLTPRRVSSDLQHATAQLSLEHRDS
In short: as §1

[10] = molecular target: T8, ETV7 (Homo sapiens, UniProt Q9Y603 1-341)
T8 sequence: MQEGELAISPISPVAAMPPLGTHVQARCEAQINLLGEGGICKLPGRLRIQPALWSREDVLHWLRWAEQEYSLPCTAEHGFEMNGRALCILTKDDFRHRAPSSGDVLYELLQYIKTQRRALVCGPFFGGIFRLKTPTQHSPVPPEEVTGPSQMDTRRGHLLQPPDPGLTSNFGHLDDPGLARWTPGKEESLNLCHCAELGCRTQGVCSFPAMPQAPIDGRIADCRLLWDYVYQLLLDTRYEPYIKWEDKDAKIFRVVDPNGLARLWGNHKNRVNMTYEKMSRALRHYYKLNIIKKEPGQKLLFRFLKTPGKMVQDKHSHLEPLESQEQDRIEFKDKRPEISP
In short: as §1

[11] = molecular target: T9, ELK4 (Homo sapiens, UniProt P28324-2 1-405)
T9 sequence: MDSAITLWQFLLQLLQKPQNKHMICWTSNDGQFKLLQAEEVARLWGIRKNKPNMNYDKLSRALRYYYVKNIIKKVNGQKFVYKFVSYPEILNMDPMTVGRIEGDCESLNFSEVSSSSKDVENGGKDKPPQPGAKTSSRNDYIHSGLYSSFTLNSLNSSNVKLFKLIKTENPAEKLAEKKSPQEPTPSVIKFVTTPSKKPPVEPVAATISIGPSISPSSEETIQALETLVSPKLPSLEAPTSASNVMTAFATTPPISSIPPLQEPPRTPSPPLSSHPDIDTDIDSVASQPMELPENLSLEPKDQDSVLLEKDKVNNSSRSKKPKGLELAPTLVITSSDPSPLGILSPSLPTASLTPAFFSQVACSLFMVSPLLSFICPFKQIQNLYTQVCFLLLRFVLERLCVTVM
In short: as §1

Chain of ELF4 (Q99607 whole entry): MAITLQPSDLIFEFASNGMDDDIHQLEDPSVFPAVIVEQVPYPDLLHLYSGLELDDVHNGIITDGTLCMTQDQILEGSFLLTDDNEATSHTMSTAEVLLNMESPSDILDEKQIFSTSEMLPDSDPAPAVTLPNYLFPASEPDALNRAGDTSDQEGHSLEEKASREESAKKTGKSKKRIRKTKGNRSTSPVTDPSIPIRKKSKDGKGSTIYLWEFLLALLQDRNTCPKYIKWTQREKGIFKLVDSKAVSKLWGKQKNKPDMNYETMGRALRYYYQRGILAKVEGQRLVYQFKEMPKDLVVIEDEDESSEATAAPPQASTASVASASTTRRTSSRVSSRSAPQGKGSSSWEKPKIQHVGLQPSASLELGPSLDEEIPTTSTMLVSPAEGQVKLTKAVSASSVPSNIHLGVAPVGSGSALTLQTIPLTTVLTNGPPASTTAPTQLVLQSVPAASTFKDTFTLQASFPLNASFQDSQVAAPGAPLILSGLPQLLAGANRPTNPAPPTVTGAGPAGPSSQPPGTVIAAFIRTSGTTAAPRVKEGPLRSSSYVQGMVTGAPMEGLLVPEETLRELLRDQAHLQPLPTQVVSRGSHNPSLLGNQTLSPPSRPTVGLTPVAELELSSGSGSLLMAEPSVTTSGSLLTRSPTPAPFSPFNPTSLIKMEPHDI
Chain of ETV1 (P50549 whole entry): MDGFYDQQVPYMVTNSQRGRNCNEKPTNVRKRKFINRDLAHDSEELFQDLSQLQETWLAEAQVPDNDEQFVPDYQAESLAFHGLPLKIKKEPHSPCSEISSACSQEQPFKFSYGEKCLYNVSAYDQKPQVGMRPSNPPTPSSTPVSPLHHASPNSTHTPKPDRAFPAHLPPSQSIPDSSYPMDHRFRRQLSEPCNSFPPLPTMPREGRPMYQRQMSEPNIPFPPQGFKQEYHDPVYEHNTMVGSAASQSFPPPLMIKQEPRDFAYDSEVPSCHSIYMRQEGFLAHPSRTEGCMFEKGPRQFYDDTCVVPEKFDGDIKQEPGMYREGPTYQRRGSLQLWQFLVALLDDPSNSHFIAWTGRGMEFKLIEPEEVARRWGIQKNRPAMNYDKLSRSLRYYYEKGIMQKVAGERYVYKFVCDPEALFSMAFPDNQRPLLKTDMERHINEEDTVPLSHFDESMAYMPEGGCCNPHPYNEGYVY

Sequence	binding signal [1]	binding signal [2]	binding signal [3]	binding signal [4]	binding signal [5]	binding signal [6]	binding signal [7]	binding signal [8]	binding signal [9]	binding signal [10]	binding signal [11]
AGATCT	1.06 fold enrichment (6-mer frequency, TF over GST control)	1.04 fold enrichment (6-mer frequency, TF over GST control)	1.07 fold enrichment (6-mer frequency, TF over GST control)	1.07 fold enrichment (6-mer frequency, TF over GST control)	1.01 fold enrichment (6-mer frequency, TF over GST control)	1.11 fold enrichment (6-mer frequency, TF over GST control)	1.09 fold enrichment (6-mer frequency, TF over GST control)	1.1 fold enrichment (6-mer frequency, TF over GST control)	1.05 fold enrichment (6-mer frequency, TF over GST control)	1.05 fold enrichment (6-mer frequency, TF over GST control)	–
TGAAGA	1 fold enrichment (6-mer frequency, TF over GST control)	–	1.03 fold enrichment (6-mer frequency, TF over GST control)	1.01 fold enrichment (6-mer frequency, TF over GST control)	1.01 fold enrichment (6-mer frequency, TF over GST control)	–	–	–	1.09 fold enrichment (6-mer frequency, TF over GST control)	1.04 fold enrichment (6-mer frequency, TF over GST control)	1.02 fold enrichment (6-mer frequency, TF over GST control)
